13 compounds from PubChem BioAssay (NCATS) can be followed below.

Inconclusive results are not listed. The source made the active and inactive calls. The call rests on the fitted dose curve; in most records, active means well fitted curve in the direction sought with a large enough effect; inconclusive means small, poorly fitted or top-dose-only effect, or another doubt; inactive means no such curve, though single readings can be large or run the other way.
On the % scale 0 is the no-effect control and ±100 the full control effect.

This assay is described as follows: qHTS Assay for Identifying Gametocytocidal Compounds (AID 743244).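 Further: actives lower the fluorescent signal which means gametocytes are killed.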 Particulars: P. falciparum 3D7 stage III-V gametocytes, alamarBlue, 72 h; max response: hits give low values. Summed up:
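Viability read-out was resazurin reduction (alamarBlue, 24 h) measured at Ex 525/Em 598 nm. Beforehand, late-stage (III-V) 3D7 P. falciparum gametocytes at 20,000 cells/well were incubated with compound 72 h at 37C under 5% CO2.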
(In general: In qHTS, concentration-response curves come from the screen itself.)
In the case of `CC1=C(C(=O)OCCN(Cc2ccccc2)c2ccccc2)C(c2cccc([N+](=O)[O-])c2)C(P2(=O)OCC(C)(C)CO2)=C(C)N1` (stereo not drawn), the max response is 12.9% (inactive).
With `O=S(O)CO`, the max response was 18.2% (inactive).
With `C=C[C@]1(C)C[C@@H](OC(=O)CO)[C@]2(C)[C@H](C)CC[C@]3(CCC(=O)[C@H]32)[C@@H](C)[C@@H]1O`, the max response was 11.6% (inactive).
With `Cc1cc(Nc2ccccc2C(=O)O)ccc1Cl` the figure was -23.6% (inactive).
On to `CCN(CC)CCOC(=O)c1ccc(N)cc1Cl`, for which the max response was -6.93% (inactive).
For the compound `NCCCC[C@H](NC(=O)[C@@H]1CCCN1C(=O)[C@@H]1CSSC[C@H](N)C(=O)N[C@@H](Cc2ccccc2)C(=O)N[C@@H](Cc2ccccc2)C(=O)N[C@@H](CCC(N)=O)C(=O)N[C@@H](CC(N)=O)C(=O)N1)C(=O)NCC(N)=O`, the max response was -4.07% (inactive).
As for `NC(=O)C[C@@H](N)C(=O)O`, the max response was -9.98% (inactive).
With `CCC(=O)O`, the max response is -11.8% (inactive).
Take `O=c1[nH]cnc2[nH]cc(CN3CCCCC3)c12`: the max response is 10.8% (inactive).
For `CCOC(=O)[C@H](CCc1ccccc1)N[C@H]1CCCN2CCC[C@@H](C(=O)O)N2C1=O`, the max response is -15.1% (inactive).
On to `C[C@]12CC[C@@H]3c4ccc(OS(=O)(=O)O)cc4CC[C@H]3[C@@H]1CCC2=O`, for which the max response is -15.6% (inactive).
In the case of `O=C(O)c1ccccc1[O-].O=C(O)c1ccccc1[O-].[Zn+2]`, the max response was 3.06% (inactive).
As to `CC(C)(C)CC(=O)OCC(=O)[C@@]12OC(C)(C)O[C@@H]1C[C@H]1[C@@H]3CCC4=CC(=O)C=C[C@]4(C)[C@@]3(F)[C@@H](O)C[C@@]12C`, the max response was -15% (inactive).
